# Results: the supplement of paper PMC10849652
# Targets with a hit are over-represented here; the source holds about 7,900 in all. About 0.6% of all pairs of compound and target were hits. Unmarked numbers belong to inactive results.
# Compound: Cc1ccc(-n2nc(C(C)(C)C)cc2NC(=O)Nc2ccc(OCCN3CCOCC3)c3ccccc23)cc1 [doramapimod]
# Assay: log2 fold change, soluble protein after heating vs DMSO (PISA); higher = thermal stabilisation; K562 cells, 10 uM, 30 min; active = over 0.2 and 3.5 SD of the protein, either way, in both replicates (recomputed)
# Summary of the method: (§1)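 For each measurement, 10 μM compound was applied for 30 min to K562 cells at 2×10^6 cells/mL. Aliquots were heated for 3 min across 48°C-58°C, pooled, and extracted in PBS with 0.5% NP-40 at 4°C; the supernatant after 21,000xg for 90 min was soluble protein. This was quantified by TMTpro 16plex LC-MS/MS with channel sums equalised, and thermal stability was reported relative to control samples from duplicates, on a log2 fold-change scale.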
# UniProt Q96F25, sequence (Q96F25 whole entry, looked up): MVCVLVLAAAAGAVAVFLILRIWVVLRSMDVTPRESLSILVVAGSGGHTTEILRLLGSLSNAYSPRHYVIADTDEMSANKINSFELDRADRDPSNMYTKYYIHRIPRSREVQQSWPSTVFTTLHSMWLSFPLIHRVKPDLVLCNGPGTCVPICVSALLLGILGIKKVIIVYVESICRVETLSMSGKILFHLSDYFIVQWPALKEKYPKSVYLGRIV
# UniProt Q15059, sequence (Q15059 whole entry, looked up): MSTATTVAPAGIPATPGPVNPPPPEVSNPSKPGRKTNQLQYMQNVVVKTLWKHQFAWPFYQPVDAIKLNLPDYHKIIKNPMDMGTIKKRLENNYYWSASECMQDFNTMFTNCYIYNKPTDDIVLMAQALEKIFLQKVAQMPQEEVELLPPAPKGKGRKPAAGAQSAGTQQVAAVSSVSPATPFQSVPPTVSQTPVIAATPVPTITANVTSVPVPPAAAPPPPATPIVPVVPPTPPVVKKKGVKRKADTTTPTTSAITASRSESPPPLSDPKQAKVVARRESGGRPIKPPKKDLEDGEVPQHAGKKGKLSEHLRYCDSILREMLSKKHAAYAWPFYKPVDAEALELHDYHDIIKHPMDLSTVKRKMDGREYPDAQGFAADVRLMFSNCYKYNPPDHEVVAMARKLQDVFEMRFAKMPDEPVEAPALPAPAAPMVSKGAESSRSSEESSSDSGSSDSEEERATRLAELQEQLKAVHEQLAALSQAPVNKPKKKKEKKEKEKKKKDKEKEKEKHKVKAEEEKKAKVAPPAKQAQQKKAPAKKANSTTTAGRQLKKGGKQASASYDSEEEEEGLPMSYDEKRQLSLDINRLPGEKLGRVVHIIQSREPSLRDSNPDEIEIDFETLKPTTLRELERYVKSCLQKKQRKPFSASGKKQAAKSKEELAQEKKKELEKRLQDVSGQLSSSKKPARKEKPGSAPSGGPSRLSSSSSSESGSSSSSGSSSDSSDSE
# UniProt Q13825, sequence (Q13825 whole entry, looked up): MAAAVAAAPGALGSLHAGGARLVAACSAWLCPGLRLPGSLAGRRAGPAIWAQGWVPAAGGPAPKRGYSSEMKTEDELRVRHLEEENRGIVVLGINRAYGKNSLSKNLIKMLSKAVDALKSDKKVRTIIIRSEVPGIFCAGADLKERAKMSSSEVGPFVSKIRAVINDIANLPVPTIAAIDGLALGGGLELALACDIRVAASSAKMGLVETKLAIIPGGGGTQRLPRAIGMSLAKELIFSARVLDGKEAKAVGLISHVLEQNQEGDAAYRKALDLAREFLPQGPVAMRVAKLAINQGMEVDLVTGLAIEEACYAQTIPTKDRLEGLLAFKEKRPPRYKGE
# UniProt Q9BUT1, sequence (Q9BUT1 whole entry, looked up): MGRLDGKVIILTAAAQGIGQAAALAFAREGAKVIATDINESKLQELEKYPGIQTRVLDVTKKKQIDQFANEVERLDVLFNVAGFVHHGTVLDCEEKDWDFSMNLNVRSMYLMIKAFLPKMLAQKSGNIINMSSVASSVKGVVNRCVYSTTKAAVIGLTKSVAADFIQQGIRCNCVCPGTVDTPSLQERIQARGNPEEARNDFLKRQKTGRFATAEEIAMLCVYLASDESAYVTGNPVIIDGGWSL
# UniProt Q9UNK9, sequence (Q9UNK9 whole entry, looked up): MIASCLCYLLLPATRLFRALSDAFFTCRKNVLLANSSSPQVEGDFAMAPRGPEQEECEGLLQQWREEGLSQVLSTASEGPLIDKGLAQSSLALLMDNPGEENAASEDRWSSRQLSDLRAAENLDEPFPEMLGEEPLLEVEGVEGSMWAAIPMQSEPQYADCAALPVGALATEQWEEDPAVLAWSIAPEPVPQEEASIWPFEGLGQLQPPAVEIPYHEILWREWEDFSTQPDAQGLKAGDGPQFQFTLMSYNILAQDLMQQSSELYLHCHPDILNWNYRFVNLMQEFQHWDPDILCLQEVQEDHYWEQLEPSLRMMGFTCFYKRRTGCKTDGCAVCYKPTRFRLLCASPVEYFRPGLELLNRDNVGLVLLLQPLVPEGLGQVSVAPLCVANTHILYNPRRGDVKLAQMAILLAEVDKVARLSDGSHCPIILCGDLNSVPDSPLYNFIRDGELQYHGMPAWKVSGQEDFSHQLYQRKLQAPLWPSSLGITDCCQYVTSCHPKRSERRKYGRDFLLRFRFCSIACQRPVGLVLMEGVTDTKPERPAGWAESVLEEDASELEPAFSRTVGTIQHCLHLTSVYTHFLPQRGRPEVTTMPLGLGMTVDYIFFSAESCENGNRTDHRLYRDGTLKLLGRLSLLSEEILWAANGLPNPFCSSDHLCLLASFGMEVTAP
# UniProt Q8NFV4, sequence (Q8NFV4 whole entry, looked up): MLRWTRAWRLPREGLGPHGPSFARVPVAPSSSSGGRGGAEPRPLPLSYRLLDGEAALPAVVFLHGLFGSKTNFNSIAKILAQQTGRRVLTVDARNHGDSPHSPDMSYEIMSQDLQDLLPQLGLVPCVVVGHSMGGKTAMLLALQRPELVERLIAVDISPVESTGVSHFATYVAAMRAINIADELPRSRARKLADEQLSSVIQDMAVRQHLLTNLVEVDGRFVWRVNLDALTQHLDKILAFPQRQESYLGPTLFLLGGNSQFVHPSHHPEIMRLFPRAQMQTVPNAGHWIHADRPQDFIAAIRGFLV
# UniProt P54252, sequence (P54252 whole entry, looked up): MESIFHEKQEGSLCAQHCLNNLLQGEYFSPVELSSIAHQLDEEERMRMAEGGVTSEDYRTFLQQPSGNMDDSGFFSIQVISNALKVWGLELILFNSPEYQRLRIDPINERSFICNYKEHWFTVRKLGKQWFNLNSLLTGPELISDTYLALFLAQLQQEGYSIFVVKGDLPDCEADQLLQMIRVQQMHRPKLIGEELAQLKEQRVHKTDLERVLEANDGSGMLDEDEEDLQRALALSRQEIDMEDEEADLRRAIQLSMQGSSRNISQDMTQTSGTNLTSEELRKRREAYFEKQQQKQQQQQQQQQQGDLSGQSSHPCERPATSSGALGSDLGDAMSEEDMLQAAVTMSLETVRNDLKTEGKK
# UniProt Q14CW9, sequence (Q14CW9 whole entry, looked up): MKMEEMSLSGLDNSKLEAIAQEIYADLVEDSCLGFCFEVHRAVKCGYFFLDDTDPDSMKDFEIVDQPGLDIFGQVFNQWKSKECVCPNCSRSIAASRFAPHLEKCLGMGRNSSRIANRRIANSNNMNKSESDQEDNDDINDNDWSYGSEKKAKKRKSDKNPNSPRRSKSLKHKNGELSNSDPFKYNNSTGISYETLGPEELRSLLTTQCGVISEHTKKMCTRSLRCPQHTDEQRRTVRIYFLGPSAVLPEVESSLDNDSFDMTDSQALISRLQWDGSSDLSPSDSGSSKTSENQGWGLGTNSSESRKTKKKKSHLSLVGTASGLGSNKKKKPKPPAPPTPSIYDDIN
# UniProt O14965, sequence (O14965 whole entry, looked up): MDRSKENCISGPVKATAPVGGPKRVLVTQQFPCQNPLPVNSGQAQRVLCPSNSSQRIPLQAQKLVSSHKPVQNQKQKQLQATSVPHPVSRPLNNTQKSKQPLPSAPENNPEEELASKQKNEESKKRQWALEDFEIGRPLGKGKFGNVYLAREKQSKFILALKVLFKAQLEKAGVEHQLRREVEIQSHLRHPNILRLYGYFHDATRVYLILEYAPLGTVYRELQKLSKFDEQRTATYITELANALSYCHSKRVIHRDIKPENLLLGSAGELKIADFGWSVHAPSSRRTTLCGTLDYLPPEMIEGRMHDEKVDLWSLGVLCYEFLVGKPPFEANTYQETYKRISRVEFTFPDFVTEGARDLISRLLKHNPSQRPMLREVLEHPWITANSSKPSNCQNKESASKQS
# UniProt Q562R1, sequence (Q562R1 whole entry, looked up): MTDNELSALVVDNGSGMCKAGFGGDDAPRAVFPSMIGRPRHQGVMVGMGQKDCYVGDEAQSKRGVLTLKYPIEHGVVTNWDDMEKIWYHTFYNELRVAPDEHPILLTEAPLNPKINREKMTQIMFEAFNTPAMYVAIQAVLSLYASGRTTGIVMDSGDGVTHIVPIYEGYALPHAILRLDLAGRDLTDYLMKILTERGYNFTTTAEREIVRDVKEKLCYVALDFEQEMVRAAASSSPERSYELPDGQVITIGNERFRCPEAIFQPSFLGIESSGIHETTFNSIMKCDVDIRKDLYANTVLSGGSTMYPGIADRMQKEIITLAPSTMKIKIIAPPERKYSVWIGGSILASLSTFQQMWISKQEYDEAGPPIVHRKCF
# UniProt P35612, sequence (P35612 whole entry, looked up): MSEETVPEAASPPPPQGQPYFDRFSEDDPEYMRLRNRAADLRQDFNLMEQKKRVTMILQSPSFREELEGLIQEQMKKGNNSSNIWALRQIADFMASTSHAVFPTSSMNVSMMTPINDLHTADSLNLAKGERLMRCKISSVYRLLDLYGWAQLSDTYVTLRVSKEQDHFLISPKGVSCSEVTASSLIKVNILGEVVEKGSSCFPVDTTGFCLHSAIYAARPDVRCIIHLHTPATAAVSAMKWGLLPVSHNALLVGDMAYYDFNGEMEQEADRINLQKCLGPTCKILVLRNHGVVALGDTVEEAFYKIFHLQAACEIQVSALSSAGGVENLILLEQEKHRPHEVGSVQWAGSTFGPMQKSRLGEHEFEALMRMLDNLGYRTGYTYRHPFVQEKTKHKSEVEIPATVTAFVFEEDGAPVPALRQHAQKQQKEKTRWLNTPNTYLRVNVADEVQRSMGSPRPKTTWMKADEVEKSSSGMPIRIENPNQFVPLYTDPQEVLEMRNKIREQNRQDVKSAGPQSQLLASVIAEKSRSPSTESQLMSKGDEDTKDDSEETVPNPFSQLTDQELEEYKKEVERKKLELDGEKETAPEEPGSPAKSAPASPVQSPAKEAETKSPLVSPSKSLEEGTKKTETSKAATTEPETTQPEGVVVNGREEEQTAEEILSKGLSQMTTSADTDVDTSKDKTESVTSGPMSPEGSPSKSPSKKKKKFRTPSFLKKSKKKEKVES
# UniProt P55008, sequence (P55008 whole entry, looked up): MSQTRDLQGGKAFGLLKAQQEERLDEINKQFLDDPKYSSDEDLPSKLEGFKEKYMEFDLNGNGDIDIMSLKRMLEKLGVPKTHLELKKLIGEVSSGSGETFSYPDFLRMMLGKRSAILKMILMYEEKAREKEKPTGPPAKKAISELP
row,Target,log2 fold change
1,AARSD1 (UniProt Q9BTE6),-0.096
2,"BRAF, A0A2R8Y8E0",-0.757 (active)
3,BDH2 (UniProt Q9BUT1),-0.053
4,AUH (UniProt Q13825),0.071
5,ATXN7L3 isoform 2 (UniProt Q14CW9),0.169
6,ACTR3B (UniProt Q9P1U1),0.158
7,ALG14 (UniProt Q96F25),-0.038
8,ANGEL1 (UniProt Q9UNK9),-0.028
9,ATXN3 isoform 1 (UniProt P54252),0.087
10,ABHD11 (UniProt Q8NFV4),0.028
11,BRD3 (UniProt Q15059),-0.083
12,ATR (UniProt Q13535),-0.123
13,AURKA (UniProt O14965),0.051
14,ADD1 isoform 4 (UniProt P35611),-0.075

# Compound: Cc1ccc(C(=O)N(CCCN)[C@@H](c2nc3cc(Cl)ccc3c(=O)n2Cc2ccccc2)C(C)C)cc1 [ispinesib]
# Assay: as above
# Summary of the method: as §1
row,Target,log2 fold change
1,"BRAF, A0A2R8Y8E0",-0.223
2,BDH2 (UniProt Q9BUT1),0.053
3,AUH (UniProt Q13825),-0.069
4,ATXN7L3 isoform 2 (UniProt Q14CW9),-0.007
5,ALDH9A1 (UniProt P49189),-0.243
6,ALDH2 isoform 2 (UniProt P05091),-0.214
7,BRD4 (UniProt O60885),-0.022
8,ACTR3B (UniProt Q9P1U1),-0.069
9,AIF1 (UniProt P55008),-0.317
10,ALG14 (UniProt Q96F25),-0.018
11,ARHGAP4 isoform 2 (UniProt P98171),-0.111
12,ARRDC1 (UniProt Q8N5I2),-0.082
13,ANGEL1 (UniProt Q9UNK9),0.27
14,ATXN3 isoform 1 (UniProt P54252),-0.043
15,ABHD11 (UniProt Q8NFV4),0.029
16,AZI2 (UniProt Q9H6S1),-0.019
17,BRD3 (UniProt Q15059),-0.03
18,ATR (UniProt Q13535),0.004
19,AURKA (UniProt O14965),-0.107
20,ACSL6 isoform 1 (UniProt Q9UKU0),-0.198
21,ASS1 (UniProt P00966),-0.205
22,ADD2 isoform 9 (UniProt P35612),0.04
23,BTBD6 (UniProt Q96KE9),0.209
24,ACTBL2 (UniProt Q562R1),-0.307
